This is an account of results in PubChem BioAssay.

Structures are written as SMILES. Active and inactive are the calls of the source.

The experiment is described as follows: optical density shifts of acrAB sulA E. coli – strain DRC41, OD650, 48 h, E. coli filamentation inducer project, primary screen (AID 1152).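 Also: E. coli MC1000 strain DRC41 lacking acrAB efflux pump and sulA.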 The conditions noted are these: higher = more signal, called active from +8 up or from −8 down.
As to `Cc1ccccc1C(O)C1C=CC2C(=O)N(c3ccccc3)C(=O)C2N1Nc1ccccc1F` (stereo not given), the z-score was -1.37 (inactive). The value for `COC(=O)[C@@]1(CCS(=O)(=O)c2ccccc2)N=C(c2ccc(OCCCO)cc2)O[C@H]1c1ccccc1N=[N+]=[N-]` was -0.527 (inactive); that for `C=C(CCCC)C(=O)CC[C@H](OC(=O)c1cccnc1)c1ccc(CO)o1` was -0.348 (inactive); that for `COCCOC(=O)N1C(=O)[C@@]2(c3cc(C#CC4(O)CCCCCC4)ccc31)[C@H](c1ccc(OCCO)cc1)N1[C@H](c3ccccc3)[C@H](c3ccccc3)OC(=O)[C@H]1[C@@H]2C(N)=O` was -0.137 (inactive).

With `CN(C)C(=O)[C@]1(Cc2ccccc2)N=C(c2ccc(OCCCO)cc2)O[C@@H]1c1ccccc1`, the z-score is -0.855 (inactive).

In the case of `COc1ccc(C#Cc2ccc3c(c2)[C@]2(C(=O)N3)[C@H](C(=O)Nc3nc4ccccc4s3)[C@H]3C(=O)O[C@H](c4ccccc4)[C@H](c4ccccc4)N3[C@@H]2c2ccc(OCCO)cc2)cc1`, the z-score is -0.368 (inactive).

On to `CCOC(=O)C[C@H]1[C@H](OC(=O)c2ccc(C(=O)c3ccccc3)cc2)[C@@H](NC(=O)c2ccc3ccccc3c2)c2cc(OCCCO)ccc2N1C(=O)c1ccc2ccccc2n1`, for which the z-score is 1.86 (inactive). The value for `CN(C)CCCCNC(=O)[C@H]1C[C@H]2C(=O)N[C@@H](Cc3ccccc3)C(=O)N2[C@H]1c1cccc(OCCO)c1` was 2.11 (inactive); that for `C=C(CC1([C@@H](NP(=O)(c2ccccc2)c2ccccc2)[C@H]2C[C@@H]2CCN(C(=O)OCC)S(=O)(=O)c2ccc(C)cc2)CC1)c1ccccc1` was -1.42 (inactive); that for `C=C(CCCC)/C(=C/C[C@H](OC(C)=O)c1cccc(OCCO)c1)c1cc(C(=O)OC)ccc1OC` was 1.19 (inactive). The value for `C=CCNC(=O)[C@H]1[C@@H]2C(=O)O[C@@H](c3ccccc3)[C@@H](c3ccccc3)N2[C@@H](c2ccccc2OCCO)[C@]12C(=O)N(C(=O)OCCOC)c1ccccc12` was -0.557 (inactive); that for `O=C1OCCC/C=C\[C@H]2OC34C=CCN(Cc5ccccc5)C(=O)[C@H]3N(CCCCCO)C(=O)[C@@H]4C12` (stereo not given in full) was 0.435 (inactive).

With `CC(C)(C)OC(=O)CC[C@]1(C(=O)N2CCOCC2)N=C(c2ccc(OCCCO)cc2)O[C@H]1c1ccccc1CN=[N+]=[N-]`, the z-score is -0.47 (inactive). The value for `CCCC=C(CCC)[C@@H](NC(=O)c1ccco1)c1ccc(C(=O)OC)cc1` was -1.68 (inactive); that for `COC(=O)c1c(CC[C@@H](CO)NC(=O)N[C@@H](Cc2ccccc2)Cn2cc(-c3cncn3C)nn2)oc(C(C)=O)c1C(=O)OC` was 0.922 (inactive); that for `COC(=O)[C@@]1(Cc2ccc(OC)cc2)[C@H]2c3cc(C(=O)N(C)C)n(Cc4ccsc4Br)c3C[C@H]2CN1C(=O)c1ccccc1` was -0.218 (inactive). For the compound `C=CCC(OC(C)=O)[C@@H]1[C@@H](N(Cc2ccc(-c3ccccc3)cc2)C(=O)c2ccc(-c3ccccc3)cc2)c2cc(OCCCO)ccc2N1C(=O)c1ccc2ccccc2n1` (stereo not given in full), the z-score was 0.803 (inactive).

`O=C1c2ccccc2[C@](Cc2ccccc2I)(C(=O)O)[C@H](c2ccc(CO)cc2)N1Cc1ccccc1`: the z-score was 0.848 (inactive). Next, `COCC(=C=CC[C@@H](O)c1cccc(OCCO)c1)C[C@@H](O)COCc1ccccc1`: 1.63 (inactive); `C[N+](C)(C)CCCCCCNC(=O)[C@@H]1C[C@@H]2C(=O)N[C@@H](Cc3ccccc3)C(=O)N2[C@@H]1c1ccc(O)cc1`: 0.38 (inactive). Next, `COCCOC(=O)N1C(=O)[C@@]2(c3ccccc31)[C@H](c1ccc(OCCO)cc1)N1[C@H](c3ccccc3)[C@H](c3ccccc3)OC(=O)[C@H]1[C@@H]2C(=O)N1CCN(c2ncccn2)CC1`: 0.118 (inactive); `COCCOC(=O)N1C(=O)[C@@]2(c3cc(C#CCCO)ccc31)[C@H](c1ccccc1OCCO)N1[C@H](c3ccccc3)[C@H](c3ccccc3)OC(=O)[C@H]1[C@@H]2C(=O)N1CCc2cc(OC)c(OC)cc2C1`: 0.891 (inactive). Next, `C=CCC(OC(C)=O)[C@@H]1[C@@H](N(Cc2cc3ccccc3o2)C(=O)Cc2ccc(OC)cc2)c2cc(OCCCO)ccc2N1C(=O)Cc1ccc(OC)cc1` (stereo not given in full): -0.759 (inactive); `CC(C)C[C@H]1NC(=O)[C@@]23C(=O)N[C@@H](Cc4ccccc4)C2[C@H](C)[C@@]2(C)O[C@H]2C3/C=C/C/C=C\CNC(=O)[C@@H]2CCCN2C1=O` (stereo not given in full): -1.09 (inactive).

As for `COCCOC(=O)N1C(=O)[C@@]2(c3cc(C#CCC(C(=O)OC)C(=O)OC)ccc31)[C@H](c1ccc(OCCO)cc1)N1[C@H](c3ccccc3)[C@H](c3ccccc3)OC(=O)[C@H]1[C@@H]2C(=O)N1CCCCCCC1`, the z-score was 0.759 (inactive).

`COCC(=C=CC[C@@H](O)c1ccc(OCCO)cc1)C[C@@H](O)COCc1ccccc1`: the z-score was 1.81 (inactive). The value for `COC(=O)[C@@H]1N=C(c2ccc(OCCCO)cc2)O[C@@H]1c1ccccc1CN=[N+]=[N-]` was 0.664 (inactive); that for `C=C(COC)C(=O)CC[C@@H](OC(C)=O)c1ccc(OCCO)cc1` was -0.297 (inactive). Next, `O=C(NCCO)C1=C[C@H](Oc2ccccc2I)[C@@H](O)[C@H](NCc2ccc(F)cc2)C1`: -1.76 (inactive). Consider `O=C1O[C@@H](c2ccccc2)[C@@H](c2ccccc2)N2[C@@H](c3ccc(OCCO)cc3)[C@]3(C(=O)Nc4ccc(C#CCCO)cc43)[C@@H](C(=O)Nc3nc4ccccc4s3)[C@H]12`, for which the z-score was 2.3 (inactive). With `NCCCC[C@@H]1NC(=O)[C@H]2C[C@@H](C(=O)O)[C@@H](c3cccc(OCCO)c3)N2C1=O`, the z-score is -1.23 (inactive). Next, `COCCOC(=O)N1C(=O)[C@@]2(c3cc(C#CCCO)ccc31)[C@H](C(=O)N1CCc3cc(OC)c(OC)cc3C1)[C@H]1C(=O)O[C@H](c3ccccc3)[C@H](c3ccccc3)N1[C@@H]2c1ccccc1OCCO`: 0.718 (inactive); `COC(=O)[C@@]1(Cc2ccccc2)[C@@H]2[C@@H](CC(=O)[C@H]2CC(=O)C(=O)N(C)C)CN1C(=O)c1ccccc1`: -0.655 (inactive); `O=C1O[C@H](c2ccccc2)[C@H](c2ccccc2)N2[C@H]1[C@@H](C(=O)N1CCN(c3ncccn3)CC1)[C@]1(C(=O)Nc3ccccc31)[C@H]2c1ccc(O)cc1`: 0.649 (inactive). The value for `CCOC(=O)C1=CC[C@@H](c2ccccc2Cl)N(S(=O)(=O)c2ccc(C)cc2)[C@H]1c1cccc(OC)c1` was -1.44 (inactive).
